HT1080NT lethal: qHTS for induction of synthetic lethality in tumor cells producing 2HG: qHTS for the HT-1080-NT fibrosarcoma cell line. HT-1080-NT fibrosarcoma viability, CellTiter-Glo ATP luminescence, 48 h. Potency, µM (top dose mostly 46.1 µM), actives largely listed as cytotoxic. 1.6% of 360,000 active. AID 686970, 2013;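 also: NT is the 2HG producing partner of a matched IDH1 knockdown line; nearly all actives have a fitted effect of over 55% in size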
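Luminescent CellTiter-Glo readout after 48 hours of compound exposure at 37 degrees C defined viability of HT-1080-NT cells. Activity was normalized to DMSO wells and cell-free media wells; concentration-response curves were fitted and assigned curve classes.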
ELG1 repair inh: qHTS screen for small molecules that inhibit ELG1-dependent DNA repair in human embryonic kidney (HEK293T) cells expressing luciferase-tagged ELG1; HEK293T ELG1-luciferase reporter, luminescence, 16 h; DNA damage induced by 5-fluorouridine; Potency, µM (titrated, usually from 46.1 µM), actives largely listed as inhibitors; 2.3% of 330,000 active; AID 504467, 2011; also: nearly all actives have a fitted effect of over 55% in size
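Reporter activity after DNA damage by 5-fluorouridine is monitored. Compound-treated cells incubate 16 hr at 37 °C, then ONE-Glo is added for 30 min before luminescence reading.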
DT40 TDP1 CPT: qHTS for Inhibitors of human tyrosyl-DNA phosphodiesterase 1 (TDP1): qHTS in cells in presence of CPT; Potency, µM (doses to about 46.2 µM), hits mostly inhibitors; 12% of 420,000 active; chicken DT40 Tdp1-/-;hTDP1 cells + 20 nM CPT, ATP luminescence, 48 h; also: nearly all actives have a fitted effect of over 55% in size
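Chicken DT40 Tdp1-/- cells complemented with human TDP1, 400 cells/well, exposed to compounds plus 20 nM camptothecin for at least 48 h at 37 C; viability read as ATP content by CellTiter-Glo luminescence.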
TDP1 cell noCPT: qHTS for Inhibitors of human tyrosyl-DNA phosphodiesterase 1 (TDP1): qHTS in cells in absence of CPT; DT40 Tdp1-/- hTDP1 cells, no CPT, ATP luminescence, 48 h; Potency, µM (series often up to 46.2 µM), most hits filed as inhibitors; 15% of 420,000 active; AID 686978, 2013; also: nearly all actives have a fitted effect of over 55% in size
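Compound effects on proliferation are scored in DT40 Tdp1-/-;hTDP1 cells in the absence of CPT. ATP levels (CellTiter-Glo luminescence) are recorded after a ≥48 hr, 37 °C incubation.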
HT1080 IDH1KD tx: qHTS for induction of synthetic lethality in tumor cells producing 2HG: qHTS for the HT-1080-IDH1KD cell line | HT-1080 IDH1 knockdown viability, ATP luminescence, 48 h | Potency, µM (highest dose often 46.1 µM), actives largely listed as cytotoxic | 2% of 360,000 active
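Knockdown cells (IDH1KD HT-1080) received compounds 2 h after plating at 750 cells/well and were kept 48 h at 37 °C in 5% FBS RPMI. A CellTiter-Glo luminescence read gave % activity for curve fitting.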
IL-1B inflam inh: qHTS for Inhibitors of Inflammasome Signaling: IL-1-beta AlphaLISA Primary Screen. THP-1 LPS/ATP IL-1B secretion, AlphaLISA, 16 h; stronger effect = lower value. 4.7% of 360,000 active. activity change, % at 57.5 µM; in the data active = activity change below about -50%; inconclusive = mostly about -30% to -49%
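THP-1 cells pretreated 1 hr with compounds (up to 57.5 uM final), then stimulated with LPS (250 ng/mL final) plus ATP (1.25 mM final); secreted IL-1B measured by AlphaLISA after 16 hr, decreased signal indicating inhibition.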
ELG1 FLuc counter: qHTS screen for small molecules that inhibit ELG1-dependent DNA repair: Hit Confirmation in Cell-Based Luciferin Assay | shares compounds with ELG1 repair inh | cell-free firefly luciferase luminescence counter-screen, ViewLux | Potency, µM (series often up to 46.1 µM), most hits filed as inhibitors | 3% of 350 active | AID 624247, 2012
ELG1-Luc inh: HTS assay for small molecules that inhibit ELG1-dependent DNA repair in human embryonic kidney (HEK293T) cells expressing luciferase-tagged ELG1: Hit Confirmation; HEK293T ELG1-luciferase levels, luminescence; cells co-treated with 5-fluorouridine; shares compounds with ELG1 repair inh; Potency, µM (top dose mostly 46.1 µM), actives largely listed as inhibitors; 68% of 670 active; also: nearly all actives have a fitted effect of over 55% in size
Target sequence (Q96QE3 whole entry, looked up): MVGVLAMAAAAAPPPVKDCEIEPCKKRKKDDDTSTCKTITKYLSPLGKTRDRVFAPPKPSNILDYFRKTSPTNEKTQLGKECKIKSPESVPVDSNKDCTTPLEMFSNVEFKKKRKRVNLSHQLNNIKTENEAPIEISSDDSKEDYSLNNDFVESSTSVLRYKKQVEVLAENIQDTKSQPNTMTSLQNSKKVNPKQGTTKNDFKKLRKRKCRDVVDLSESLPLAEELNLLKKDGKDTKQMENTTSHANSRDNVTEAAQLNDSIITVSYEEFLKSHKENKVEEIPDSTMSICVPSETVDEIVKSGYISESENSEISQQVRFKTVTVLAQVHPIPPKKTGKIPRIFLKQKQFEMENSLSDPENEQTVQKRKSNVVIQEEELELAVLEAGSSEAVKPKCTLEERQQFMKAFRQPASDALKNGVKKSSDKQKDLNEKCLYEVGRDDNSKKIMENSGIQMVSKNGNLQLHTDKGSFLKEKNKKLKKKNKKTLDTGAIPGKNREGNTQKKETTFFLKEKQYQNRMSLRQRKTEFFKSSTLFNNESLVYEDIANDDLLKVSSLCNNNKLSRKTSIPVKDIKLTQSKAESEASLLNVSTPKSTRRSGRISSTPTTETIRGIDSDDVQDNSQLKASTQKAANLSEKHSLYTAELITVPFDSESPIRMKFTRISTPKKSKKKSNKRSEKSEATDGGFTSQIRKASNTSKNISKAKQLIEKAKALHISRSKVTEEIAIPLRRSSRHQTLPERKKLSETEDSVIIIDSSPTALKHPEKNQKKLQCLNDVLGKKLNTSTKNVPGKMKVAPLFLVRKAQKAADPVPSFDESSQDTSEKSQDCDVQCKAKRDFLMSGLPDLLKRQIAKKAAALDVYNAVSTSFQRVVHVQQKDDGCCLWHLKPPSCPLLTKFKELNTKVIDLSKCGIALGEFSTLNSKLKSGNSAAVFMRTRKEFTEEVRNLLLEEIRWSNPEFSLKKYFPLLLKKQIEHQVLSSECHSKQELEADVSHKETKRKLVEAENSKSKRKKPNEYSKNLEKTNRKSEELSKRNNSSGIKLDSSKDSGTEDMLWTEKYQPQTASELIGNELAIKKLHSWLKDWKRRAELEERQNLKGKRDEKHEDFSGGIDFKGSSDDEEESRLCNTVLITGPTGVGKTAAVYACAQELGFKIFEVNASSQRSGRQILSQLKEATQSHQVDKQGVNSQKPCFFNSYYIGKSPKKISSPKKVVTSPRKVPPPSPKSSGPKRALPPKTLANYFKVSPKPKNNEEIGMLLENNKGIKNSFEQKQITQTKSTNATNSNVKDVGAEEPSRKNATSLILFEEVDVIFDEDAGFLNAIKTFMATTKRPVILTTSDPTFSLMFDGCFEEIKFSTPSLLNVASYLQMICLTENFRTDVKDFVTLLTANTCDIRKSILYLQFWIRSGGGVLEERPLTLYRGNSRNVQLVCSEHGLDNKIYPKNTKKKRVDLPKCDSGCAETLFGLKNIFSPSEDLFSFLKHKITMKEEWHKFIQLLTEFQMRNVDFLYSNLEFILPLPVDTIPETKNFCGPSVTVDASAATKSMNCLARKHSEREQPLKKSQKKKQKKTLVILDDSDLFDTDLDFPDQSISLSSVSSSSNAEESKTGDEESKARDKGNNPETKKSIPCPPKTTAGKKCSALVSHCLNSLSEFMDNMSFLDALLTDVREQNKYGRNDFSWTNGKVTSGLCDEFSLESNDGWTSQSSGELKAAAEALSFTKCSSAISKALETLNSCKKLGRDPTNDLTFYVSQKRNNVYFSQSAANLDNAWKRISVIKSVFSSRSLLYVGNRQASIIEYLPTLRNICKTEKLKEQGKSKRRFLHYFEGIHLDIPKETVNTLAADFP
ELG1-Luc MMS: confirmation of human ELG1 repair inhibitors, MMS stimulated | HEK293T luciferase-tagged ELG1 level, MMS stimulated | shares compounds with ELG1 repair inh | 53% of 670 active | Potency, µM (top dose mostly 46.1 µM), most hits filed as inhibitors; also: nearly all actives have a fitted effect of over 60% in size
ELG1 5FU viab: qHTS screen for small molecules that inhibit ELG1-dependent DNA repair: Hit Confirmation with 5FU Viability; shares compounds with ELG1 repair inh; cell viability with 5-FU, ELG1-dependent repair; Potency, µM (doses to about 46.1 µM), most hits filed as cytotoxic; 670 tested, under 10 active; AID 624250, 2012;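 also: ELG1-luc HEK293T cells cotreated with 5-fluorouridine at 10 µM final; viability measured 16 h after compound addition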
ELG1 MMS viab: qHTS screen for small molecules that inhibit ELG1-dependent DNA repair: Hit Confirmation with MMS Viability | Potency, µM (top dose mostly 46.1 µM), usual class: cytotoxic | shares compounds with ELG1 repair inh | 33% of 670 active | Cell viability with MMS, ELG1-dependent DNA repair;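 also: ELG1-luc HEK293T cells co-treated with 10 µM MMS; viability read 16 h after compound addition; nearly all actives have a fitted effect of over 60% in size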
ELG1 unstim viab: qHTS screen for small molecules that inhibit ELG1-dependent DNA repair: Hit Confirmation with Unstimulated Viability Assay. shares compounds with ELG1 repair inh. cell viability counter-screen, unstimulated, luminescence. Potency, µM (doses to about 45.9 µM), most hits filed as cytotoxic. 8% of 900 active;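 also: compound exposure lasted 16 hours before reading; nearly all actives have a fitted effect of over 55% in size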
FLuc enzyme: qHTS screen for small molecules that inhibit ELG1-dependent DNA repair: Hit Confirmation in Biochemical Luciferin Assay; shares compounds with ELG1 repair inh; purified firefly luciferase, luminescence counter-screen; 10% of 350 active; Potency, µM (top dose mostly 57.5 µM), actives largely listed as inhibitors
A number is an active result. Not all results are given here. Unless noted, calls follow the shape of the dose curve; as a rule, active = well fitted curve in the direction sought with a large enough effect; inconclusive = small, poorly fitted or top-dose-only effect, or another doubt; inactive = no such curve, though single readings can be large; an effect the other way counts as inactive or inconclusive.

For Cc1cccc(N2CCN(C3=NC(=O)/C(=C\c4cn[nH]c4-c4ccccc4)S3)CC2)c1 the results were HT1080NT lethal inactive, ELG1 repair inh 2.3µM, DT40 TDP1 CPT 6.5µM, TDP1 cell noCPT 2.1µM, HT1080 IDH1KD tx inactive, IL-1B inflam inh inactive, ELG1 FLuc counter inactive, ELG1-Luc inh 1.4µM, ELG1-Luc MMS 11µM, ELG1 5FU viab inconclusive, ELG1 MMS viab inconclusive, ELG1 unstim viab inconclusive and FLuc enzyme inactive.
Nc1ncnc(Nc2ccccc2)n1 was read as HT1080NT lethal inactive, ELG1 repair inh inconclusive, DT40 TDP1 CPT inactive, TDP1 cell noCPT inactive, HT1080 IDH1KD tx inactive and IL-1B inflam inh inactive.
`CSc1ccc(C(=O)c2[nH]c(=O)[nH]c2C)cc1` gave HT1080NT lethal inactive, ELG1 repair inh inconclusive, DT40 TDP1 CPT inactive, TDP1 cell noCPT inactive, HT1080 IDH1KD tx inactive, IL-1B inflam inh inactive, ELG1 FLuc counter inactive, ELG1 unstim viab inconclusive and FLuc enzyme inconclusive.
`COc1ccc(-c2coc3cc(O)cc(O)c3c2=O)cc1` gave HT1080NT lethal inactive, ELG1 repair inh inconclusive, DT40 TDP1 CPT inconclusive, TDP1 cell noCPT inconclusive, HT1080 IDH1KD tx inactive, IL-1B inflam inh inactive and ELG1 unstim viab inactive.
For Cc1ccc(-c2nnc(Nc3cccc(Cl)c3)c3ccccc23)cc1S(=O)(=O)N1CCCCC1 the results were DT40 TDP1 CPT inconclusive and TDP1 cell noCPT inactive.
`Cc1ccc(Cc2nc(-c3ccccn3)no2)cc1` gave HT1080NT lethal inactive, ELG1 repair inh inconclusive, DT40 TDP1 CPT inactive, TDP1 cell noCPT inactive, HT1080 IDH1KD tx inactive and IL-1B inflam inh inactive.
`CCOC(=O)c1c(C)[nH]c(C(=O)NNC(=O)c2ccccc2F)c1C` gave HT1080NT lethal inactive, ELG1 repair inh inconclusive, DT40 TDP1 CPT inactive, TDP1 cell noCPT inactive, HT1080 IDH1KD tx inactive, IL-1B inflam inh inactive and ELG1 unstim viab inactive.
For COc1ccccc1S(=O)Cc1ccc(C(=O)NC2CCCC2)o1 (stereo not given) the results were HT1080NT lethal inactive, ELG1 repair inh inactive, DT40 TDP1 CPT inactive, TDP1 cell noCPT inactive, HT1080 IDH1KD tx inactive and IL-1B inflam inh inactive.
For COc1ccc(CN2C(=O)C(CC(=O)NC(c3ccccc3)c3ccccc3)CC(C(=O)N(C(C)C)C(C)C)=C2C)cc1 (stereo not given) the results were HT1080NT lethal inactive, DT40 TDP1 CPT inconclusive, TDP1 cell noCPT inconclusive, HT1080 IDH1KD tx inactive and IL-1B inflam inh inconclusive.
For OC(CN1CCCCC1)c1ccccc1 (stereo not given) the results were DT40 TDP1 CPT inactive and TDP1 cell noCPT inactive.
`COc1ccc2c(c1OC)C(=O)N1c3ccccc3C(=O)N(c3ccc(F)cc3)C21` (stereo not given) gave HT1080NT lethal inactive, ELG1 repair inh inconclusive, DT40 TDP1 CPT inconclusive, TDP1 cell noCPT 11.6µM, HT1080 IDH1KD tx inactive, IL-1B inflam inh inactive, ELG1 FLuc counter inconclusive, ELG1-Luc inh 5µM, ELG1-Luc MMS 7.92µM, ELG1 5FU viab inactive, ELG1 MMS viab inconclusive, ELG1 unstim viab inconclusive and FLuc enzyme inactive.
For COc1cc2cc(CN(Cc3cccnc3)C(=O)Nc3ccccc3F)c(=O)[nH]c2cc1OC the results were HT1080NT lethal inactive, ELG1 repair inh 5.8µM, DT40 TDP1 CPT inconclusive, TDP1 cell noCPT inconclusive, HT1080 IDH1KD tx inactive, IL-1B inflam inh inconclusive, ELG1 FLuc counter inactive, ELG1-Luc inh 9.97µM, ELG1-Luc MMS inactive, ELG1 5FU viab inconclusive, ELG1 MMS viab inactive, ELG1 unstim viab inactive and FLuc enzyme inactive.
For Cc1ccc2c(c1)sc1nc(=O)n(-c3ccc(Cl)c(Cl)c3)c(=O)n12 the results were HT1080NT lethal inactive, ELG1 repair inh inconclusive, DT40 TDP1 CPT inconclusive, TDP1 cell noCPT inconclusive, HT1080 IDH1KD tx inactive, IL-1B inflam inh inactive, ELG1 FLuc counter inactive, ELG1 unstim viab inactive and FLuc enzyme inactive.

Assay outcomes from PubChem BioAssay.
